Assay outcomes from PubChem BioAssay.
A selection: hits, their analogues and other compounds. The true share with any hit is near 21%.
Pf growth 96h: Primary qHTS for delayed death inhibitors of the malarial parasite plastid, 96 hour incubation | AID 504834, 2011 | actives 6.9% (n = 320,000) | Potency, µM (titrated, usually from 28.7 µM), actives largely listed as inhibitors | P. falciparum luciferase reporter growth, 96 h; active = well fitted inhibition curve with a large enough effect; inconclusive = small, poorly fitted or top-dose-only effect, or another doubt; inactive = no such curve, though single readings can be large or run the other way
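P. falciparum expressing integrated firefly luciferase grown in erythrocytes (2% hematocrit, 0.05% parasitemia final) with compounds for 96 hours at 37 C, 5% CO2. Growth inhibition read as loss of luminescence after adding luciferase detection reagent.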
Pf growth 48h: Primary qHTS for delayed death inhibitors of the malarial parasite plastid, 48 hour incubation; Potency, µM (highest dose often 28.7 µM), actives largely listed as inhibitors; P. falciparum luciferase growth in erythrocytes, 48 h; actives 5.9% (n = 310,000); active = well fitted inhibition curve with a large enough effect; inconclusive = small, poorly fitted or top-dose-only effect, or another doubt; inactive = no such curve, though single readings can be large or run the other way
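Luminescence readout; reporter = integrated firefly luciferase in P. falciparum. RBC culture at 2% hematocrit, 0.1% parasitemia final, 37 C/5% CO2; decreased signal taken as growth inhibition.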
SARS PLP yeast: qHTS of Yeast-based Assay for SARS-CoV PLP | S. cerevisiae expressing SARS-CoV PLpro, growth rescue | Potency, µM (titrated, usually from 32.9 µM), most hits filed as activators | actives 0.19% (n = 330,000); also: nearly all actives have a fitted effect of over 55% in size
NS1 inh: qHTS Assay for Inhibitors of Influenza NS1 Protein Function; Potency, µM (titrated, usually from 46.1 µM); actives 0.4% (n = 270,000); also: actives are rising curves; nearly all actives have a fitted effect of over 50% in size
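Compounds were scored for reversing the slow growth caused by influenza A NS1 in S. cerevisiae, measured by optical density at 600 nm. Assay medium contained 2% galactose at pH 6.0; NS1-free yeast of the same strain were the positive control.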
Shiga toxin inh: A qHTS for Small Molecule Inhibitors of Shiga Toxin; Vero cells, Shiga toxin protein synthesis inhibition reporter; inhibition, % at 38.7 µM; actives 9.2% (n = 290,000); in the data active = inhibition mostly above about 28%, no sharp cut-off; inactive = mostly below about 43%
CHX counter: Cycloheximide Counterscreen for Small Molecule Inhibitors of Shiga Toxin; cell reporter, cycloheximide protein synthesis inhibition counterscreen; max response, %; actives 12% (n = 300,000); in the data active = max response mostly above about 13%, no sharp cut-off; inactive = mostly below about 14%; also: read at 38.3 µM for the half of the compounds with a filed dose
Numbers stand for hits; - = inactive; ? = inconclusive; . = no result given. Unless noted, calls follow the shape of the full dose curve.

SMILES	Pf growth 96h	Pf growth 48h	SARS PLP yeast	NS1 inh	Shiga toxin inh	CHX counter
CCCCNC(=S)Nc1ccc(SC(F)F)cc1	?	?	-	.	148.6	60.5
Nc1ccc(S(N)(=O)=O)cc1	?	-	.	.	.	.
COC(=O)c1ccc(-c2ccc(CNCC(O)c3ccccc3)o2)cc1 (centres undefined)	11.7µM	2.62µM	-	-	-	-
O=C(CCNC(=O)c1ccccc1Cl)NCC(c1ccco1)N1CCCC1 (centres undefined)	-	-	-	.	.	.
O=C(Cc1cccc2ccccc12)N/N=C/c1ccncc1	10µM	-	-	-	-	-
CN1CCN(C2=C(NS(=O)(=O)c3ccccc3)C(=O)c3ccccc3C2=O)CC1	?	4.1µM	-	-	-	-
CC1=C(C(=O)OCCOc2ccccc2)C(c2ccsc2)NC(=O)N1C (centres undefined)	?	-	-	.	-	-
O=C(CSc1nc2ccccc2c2ccccc12)c1ccccc1	.	.	.	-	.	.
C=CCn1c(=NC(=O)c2ccc(S(=O)(=O)N3CCc4ccccc4C3)cc2)sc2cc(S(N)(=O)=O)ccc21	?	-	-	-	-	-
Cc1ccnc(NCn2nnc3ccccc32)c1	-	?	-	-	-	-
O=[N+]([O-])c1cccc(S(=O)(=O)Nc2ccc(-c3ccc(N4CCCC4)nn3)cc2)c1	?	-	-	.	.	.
Cc1ccc(C(c2nnnn2C(C)(C)C)N(Cc2ccco2)Cc2cccs2)cc1 (centres undefined)	.	13µM	-	-	-	-
CS(=O)(=O)Nc1cccc(C2=NN(S(=O)(=O)c3ccccc3)C(c3ccco3)C2)c1 (centres undefined)	-	-	-	.	-	16
CCOC(=O)c1c(NC(=O)CN2C(=O)C(=O)N(CC(C)C)C2=O)sc(C)c1CC	-	?	-	.	.	.
COc1ccccc1NC(=O)Nc1ccc(NC(=O)c2ccccc2O)cc1	-	-	-	-	-	-
COc1cc(C)ccc1OCc1cc(C(=O)NCCN2CCCC(O)C2)no1 (centres undefined)	?	-	-	-	-	-
COc1ccc(/C=C2\CCc3ccccc3C2=O)cc1Cn1cccn1	-	.	-	-	68.6	40.6
O=C(N/N=C/c1cccc(O)c1)c1ccc(COc2cccc3cccnc23)cc1	?	-	-	.	35	21
Cc1ccc(NC(=O)c2ccc(=O)[nH]c2)cc1S(=O)(=O)N1CCCCCC1	.	.	-	.	.	.
CN1CCN(c2ccc(N)c(N3CCN(C)CC3)c2)CC1	.	.	-	-	-	-
CCCOc1ccc(/C=N/Nc2ccccn2)cc1OC	-	-	-	.	88	50
COc1cccc(/C(C)=N/Nc2ccc(S(=O)(=O)N3CCCCC3)cn2)c1	?	?	-	.	.	.
CN(C)C1=NC[C@H](Cc2ccccc2)N1CC1CCCCCC1	?	12µM	-	.	.	.
CN1CCN(NC(=O)c2cn(-c3ccccc3)nc2-c2ccc(OC(F)F)cc2)CC1	?	?	-	-	-	-
Cc1[nH]c2c(C)cccc2c1CCNC(=O)c1ccc2c(c1[N+](=O)[O-])C(=O)c1ccccc1C2=O	?	12µM	-	-	-	-
CCCc1ccc(-c2ccc(C(=O)O)cc2)nc1	-	-	-	-	65	26
O=C(CN(Cc1ccccc1)S(=O)(=O)c1ccc(F)cc1)NCc1cccnc1	-	?	-	-	-	-
Cc1ccc(-c2csc(NC(=O)CN3CCOCC3)n2)cc1C	-	-	-	-	-	21.4
